Only some compounds are listed: those with a hit (about 6.1% of all), similar ones and a draw of the others.
TGFb inhibitor: TGF-b pathway inhibition; AID 588855; HepG2 CAGA-GFP TGF-b/SMAD3 reporter, GFP fluorescence, 18 h; TGF-beta stimulated, 500 pg/mL final; 1.2% of 410,000 active; Potency, µM (series often up to 46.1 µM), without a hit: top-dose activity, negative = inhibition, hits mostly inhibitors; further: on the % scale 0 is the no-effect control and ±100 the full control effect; nearly all actives have a fitted effect of over 65% in size
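TGF-beta reporter screen: HEPG2 CAGA-GFP, 1% FBS, 500 pg/mL TGF-beta final, 18 h; per-cell GFP summed per well; curves fitted and categorized by class.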
ATXN viability: cell viability loss in ATXN counter-screen | 0.49% of 400,000 active | Potency, µM (highest dose often 56.7 µM), usual class: cytotoxic | S2 cells (HEK-293 line with an ATXN2-luciferase reporter) viability, CellTiter-Fluor protease fluorescence, 24 h; further: nearly all actives have a fitted effect of over 40% in size
Gal4-VP16 FLuc: counter-screen for ROR gamma inhibitors: Gal4-VP16 reporter; Drosophila S2 Gal4-VP16 UAS-luciferase, luminescence, 20 h; Potency, µM (highest dose often 53.6 µM), for the others: at the highest dose activity, negative = inhibition, usual class: inhibitors; 3.5% of 310,000 active;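 further: Gal4-VP16 expression switched on by copper sulfate through the metallothionein promoter; on the % scale 0 is the no-effect control and ±100 the full control effect; nearly all actives have a fitted effect of over 50% in size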
HepG2 tox: kills HepG2 cells in TGF-b inhibitor counter-screen; HepG2 CAGA-GFP viability, ATP luminescence, 18 h; Potency, µM (series often up to 46.1 µM), for inactives: at the top dose activity change, negative = cytotoxicity, actives largely listed as cytotoxic; 0.76% of 410,000 active; AID 588856
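HepG2 CAGA-GFP cells (1000/well, DMEM with 1% FBS) received compound, then TGF-beta at 500 pg/mL final, and were incubated 18 hours at 37 degrees C. Viability was read by CellTiter-Glo luminescence. Media-only wells were set as complete cell-killing and DMSO as no toxicity.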
RORg inh: inhibitors of mouse ROR gamma transcriptional activity; P51450; Drosophila S2 Gal4-RORgamma UAS-luciferase reporter, 20 h; Potency, µM (titrated, usually from 53.6 µM), without a hit: at the highest dose activity change, negative = inhibition, most hits filed as inhibitors; 5.4% of 310,000 active; further: on the % scale 0 is the no-effect control and ±100 the full control effect; nearly all actives have a fitted effect of over 60% in size
Target sequence (P51450 whole entry, looked up, the tested form may be a part): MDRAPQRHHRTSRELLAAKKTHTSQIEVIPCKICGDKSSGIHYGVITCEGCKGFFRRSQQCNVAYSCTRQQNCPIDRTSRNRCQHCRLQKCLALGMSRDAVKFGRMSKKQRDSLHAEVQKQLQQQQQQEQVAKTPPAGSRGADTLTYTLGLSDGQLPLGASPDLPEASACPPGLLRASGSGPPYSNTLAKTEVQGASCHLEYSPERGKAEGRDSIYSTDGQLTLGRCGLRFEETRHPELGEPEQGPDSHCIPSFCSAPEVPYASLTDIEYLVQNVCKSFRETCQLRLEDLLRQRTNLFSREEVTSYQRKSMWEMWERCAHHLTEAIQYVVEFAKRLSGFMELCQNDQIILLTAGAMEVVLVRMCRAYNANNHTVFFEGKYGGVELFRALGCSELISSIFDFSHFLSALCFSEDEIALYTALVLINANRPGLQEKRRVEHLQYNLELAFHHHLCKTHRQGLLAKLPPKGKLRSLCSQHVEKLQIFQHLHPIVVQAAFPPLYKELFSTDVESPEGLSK
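A Gal4/UAS one-hybrid system in insect cells: metallothionein-promoter Gal4–ROR gamma fusion plus Photinus luciferase reporter. Copper sulfate 700 uM final, 20 hr ambient incubation, luminescent detection after 10 min with reagent.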
ATXN2 expr inh: ATXN2 expression inhibition | AID 1745845 | 0.72% of 360,000 active | Potency, µM (top dose mostly 57 µM), for the others: at the highest dose activity change, negative = inhibition, hits mostly inhibitors | HEK-293 ATXN2-luciferase reporter, luminescence, 24 h; further: on the % scale 0 is the no-effect control and ±100 the full control effect; nearly all actives have a fitted effect of over 55% in size
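qHTS (up to 57 uM final) was run with 24 h compound exposure of reporter cells at 37 °C. Each well was multiplexed: SteadyGlo luminescence measured ATXN2-luciferase expression after a fluorogenic Gly-Phe-AFC viability readout (25 uM final).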
Numbers without * were called inactive; i = inactive; ? = inconclusive; / = not tested or not shown; [ ] = remark or other dose. The call rests on the fitted dose curve; in most records, active means well fitted curve in the direction sought with a large enough effect; inconclusive means small, poorly fitted or top-dose-only effect, or another doubt; inactive means no such curve, though single readings can be large; an effect the other way counts as inactive or inconclusive. Potency means the concentration at half of the fitted maximal effect.

SMILES	TGFb inhibitor	ATXN viability	Gal4-VP16 FLuc	HepG2 tox	RORg inh	ATXN2 expr inh
COc1cccc2oc(SC)cc(=O)c12	/	/	?	/	32µM*	/
Cc1ccc([N+](=O)[O-])cc1S(=O)(=O)N1CCn2cccc2C1c1ccccc1F (centres undefined)	-11%	i	/	-26%	/	6%
Nc1ccc(O)c2c1C(=O)c1ccccc1C2=O	-18%	20µM*	-7%	-37%	5%	-18%
COc1ccc(/C=N/Nc2ccc(C(=O)O)cc2)cc1Br	3%	i	1%	-19%	40µM*	-67%
COc1cccc2c1C(=O)c1c(O)c3c(c(O)c1C2=O)CC(O)(C(=O)CO)CC3OC1CC(N(C)C)C(O)C(C)O1 (centres undefined)	0.79µM*	/	/	2%	/	?
O=C1c2cccc3cc([N+](=O)[O-])cc(c23)C(=O)N1CCN1CCCC1	5µM*	i	?	-41%	?	?
C/C(=N\NC(=S)Nc1ccc(C)c(C)c1)c1ccc(N2CCOCC2)cc1	2%	i	?	-17%	14µM*	0%
CC(C1CC1)N(Cc1ccccc1)C(=S)Nc1cccc(C(F)(F)F)c1 (centres undefined)	?	i	?	-16%	11µM*	?
CCOC(=O)c1c(-c2ccc(C)cc2)csc1NC(=O)c1cc(-c2ccc(OC)cc2)on1	14%	i	/	3%	/	3%
Cc1cccc(NC(=S)NC(=O)C2CC2)c1	/	/	?	/	7.9µM*	/
CCOc1ccc(-c2nn(CC(=O)NC3CCCCC3)c3c2cnc2ccc(C)cc23)cc1	3%	i	/	-2%	/	-3%
O=C(CNc1ccc(F)cc1)N/N=C/c1c(O)ccc2ccccc12	?	?	2.8µM*	-37%	1.3µM*	4.5µM*
CC(c1ccc(F)cc1)n1c(Cn2ncc3ccccc3c2=O)n[nH]c1=S (centres undefined)	?	i	24%	-39%	-42%	-21%
Cc1ccc(C(=O)c2c(C)oc3c2C(=O)C(=O)c2ccccc2-3)cc1	?	/	3.5µM*	-62%	5µM*	?
Cc1cc(C(=O)Nc2ccc3ccccc3c2)c(C)o1	-14%	i	?	-18%	8.9µM*	82%
CC(C)c1ccc(NC(=O)c2ccc(F)c(S(=O)(=O)N3CCc4ccccc43)c2)cc1	-25%	/	/	-15%	/	/
CC1CCc2nc3ncn(Cc4ccc(Cl)cc4)c(=O)c3cc2C1 (centres undefined)	0%	?	/	-2%	/	41%
O=C(CSc1oc(-c2ccco2)nc1S(=O)(=O)c1ccc(Cl)cc1)Nc1ccc(F)cc1	-16%	i	/	-26%	/	-9%
CCOC(=O)CC1CCCCN1Cc1nc(-c2ccc(F)c(OC)c2)oc1C (centres undefined)	-11%	i	-13%	-15%	3.5µM*	-22%
O=C1NC(c2cccc3ccccc23)Nc2ccc(Cl)cc21 (centres undefined)	4µM*	?	/	-6%	/	?
Clc1ccc2nc(-c3ccc4c(c3)OCO4)cn2c1	-14%	i	8.9µM*	-39%	5µM*	?
CCCCC1C(=O)N(c2ccccc2)N(c2ccc(O)cc2)C1=O (centres undefined)	5.6µM*	7.9µM*	5.6µM*	8.9µM*	4.5µM*	5.6µM*
S=C(NCC1CCCCC1)Nc1cccnc1	-2%	i	16%	-4%	-40%	8%
COc1ccc(Br)c(C(=O)Nc2cc3c(cc2N2CCCCC2)n(C)c(=O)c(=O)n3C)c1	-8%	i	/	-24%	/	-2%
Cc1ccc(/C=N/Nc2ccc(C(=O)O)cc2)o1	-2%	i	0.4µM*	-6%	0.32µM*	/
Cc1cc(Cl)ccc1OCC(=O)Nc1ccccc1N1CCOCC1	0%	i	-9%	-8%	?	-32%
N#CCCn1cc(C=C(C#N)C#N)c(-c2ccc(-c3ccccc3)cc2)n1	-13%	i	20µM*	-4%	?	3%

From PubChem
